Growth data for nine molecules are collected here from PubChem BioAssay (NCI).

Among the test systems are EKVX NSCLC; SN12C renal; UO-31 renal; TK-10 renal; ACHN renal; CAKI-1 renal; A498 renal; CCRF-CEM leukemia; MOLT-4 leukemia; RPMI-8226 leukemia; OVCAR-8 ovarian; OVCAR-5 ovarian; OVCAR-4 ovarian; SK-OV-3 ovarian; IGROV1 ovarian; HS 578T breast; NCI/ADR-RES ovarian; OVCAR-3 ovarian; SR leukemia.
Holding throughout (assay): NCI-60 one-dose screen, 48 h (100 = growth as untreated, 0 = no growth, -100 = all killed)
Conditions in all cases: 10 µM unless noted

Compounds without any hit were thinned out: in the full panel of roughly 83,000, 20% have a hit.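 Negative percent growth values reflect cell death: -40 means 40% of the cells present at the start died, and -100 means all died.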 Unmarked numbers belong to inactive results. Calls of active or inactive are those of the source. How the source made its calls: active means growth percent below 10; inactive means the rest.

Take `CCOC(=O)CC1C(COC(=O)NC)OC(n2cnc3c(NC(=O)Nc4ccccc4)ncnc32)C1O[Si](C)(C)C(C)(C)C` (stereo not drawn): the growth was 67.5% with EKVX NSCLC; 34.8% with SN12C renal; 41.9% with UO-31 renal; 87.7% in the experiment with TK-10 renal; 25.8% in the experiment on ACHN renal; 60.8% with CAKI-1 renal. Moreover, the growth with A498 renal is 77.4%; in the experiment with CCRF-CEM leukemia, 57.4%; in the experiment on MOLT-4 leukemia it was 34.3%; in the experiment with RPMI-8226 leukemia, 39.7%; in the experiment on OVCAR-8 ovarian, 74%; in the experiment with OVCAR-5 ovarian, 94.2%. In addition, the growth with OVCAR-4 ovarian is 41.6%; with SK-OV-3 ovarian it was 94.9%; with IGROV1 ovarian, 49.1%; in the experiment on HS 578T breast, 57.1%; with NCI/ADR-RES ovarian, 48.1%.

`O=C1NC(=O)C(c2ccccc2)(c2ccccc2)N1Cc1cn(-c2c3ccccc3nc3ccccc23)nn1`: the growth is 80.4% with EKVX NSCLC; 83.6% in the experiment on SN12C renal; 62.4% in the experiment with UO-31 renal; 74.9% in the experiment with TK-10 renal; 81.5% with ACHN renal; 73.5% with CAKI-1 renal. The growth with A498 renal was 77.7%; in the experiment on CCRF-CEM leukemia, 64.6%; in the experiment with MOLT-4 leukemia, 53.5%; with RPMI-8226 leukemia, 72.4%; with OVCAR-5 ovarian it was 103%; with OVCAR-4 ovarian it was 81.1%. The growth is 83.5% in the experiment on SK-OV-3 ovarian; 83.3% in the experiment with IGROV1 ovarian; 87% in the experiment on OVCAR-3 ovarian; 83% in the experiment on HS 578T breast; 87% in the experiment with NCI/ADR-RES ovarian.

With `NCCOc1ncccc1/C=C1\C2C=CC=CC2C2C=CC(F)=CC12` (stereo not drawn), the growth in the experiment with EKVX NSCLC is 43.9%; in the experiment with SN12C renal, -3.7% (active); in the experiment with UO-31 renal, -0.645% (active); in the experiment with TK-10 renal, 41.7%; in the experiment with ACHN renal, -34% (active); in the experiment on CAKI-1 renal, 25%. The growth in the experiment with A498 renal is 17.2%; in the experiment with CCRF-CEM leukemia it was 3.62% (active); in the experiment with MOLT-4 leukemia, 0.118% (active); in the experiment with SR leukemia, 0.916% (active); in the experiment on OVCAR-8 ovarian, 25.7%; with OVCAR-5 ovarian it was 31.3%. Also, the growth in the experiment with OVCAR-4 ovarian was 68.3%; in the experiment with SK-OV-3 ovarian it was 20.1%; with IGROV1 ovarian, 29.9%; with OVCAR-3 ovarian, 35%; in the experiment on HS 578T breast it was 61.5%; in the experiment with NCI/ADR-RES ovarian, 27.8%.

Regarding `COc1cc(CNS(=O)(=O)c2ccc(C)cc2)ccc1OCc1cn(-c2ccccc2)nn1`, the growth in the experiment on SN12C renal was 93.3%; in the experiment on UO-31 renal, 79.5%; in the experiment with TK-10 renal, 104%; with ACHN renal it was 95.1%; with CAKI-1 renal it was 88.5%; in the experiment with A498 renal it was 59%. The growth with CCRF-CEM leukemia is 88.9%; in the experiment on MOLT-4 leukemia it was 88.4%; in the experiment on RPMI-8226 leukemia, 67.9%; in the experiment with OVCAR-8 ovarian it was 93.2%; in the experiment with OVCAR-5 ovarian, 97.9%; in the experiment on OVCAR-4 ovarian, 56.8%. Further, the growth is 97.6% in the experiment on SK-OV-3 ovarian, 85% with OVCAR-3 ovarian, 86.1% in the experiment with HS 578T breast and 81.3% with NCI/ADR-RES ovarian.

Take `COc1cc(C2CC(c3cccc(Br)c3)=NN2C(C)=O)cc(OC)c1OC` (stereo not drawn): the growth in the experiment with EKVX NSCLC is 52.7%; in the experiment with SN12C renal, 41.8%; with UO-31 renal, -27.7% (active); in the experiment on TK-10 renal, 48.4%; in the experiment on ACHN renal, 39.8%; in the experiment with CAKI-1 renal, 39.1%. Also, the growth in the experiment with A498 renal is 19.1%; in the experiment on CCRF-CEM leukemia, 14.9%; in the experiment with MOLT-4 leukemia it was 19%; in the experiment on SR leukemia it was 46.3%; in the experiment with RPMI-8226 leukemia it was 4.29% (active); with OVCAR-5 ovarian, 46.5%. The growth with OVCAR-4 ovarian was 41.7%; in the experiment on SK-OV-3 ovarian it was 45.3%; in the experiment on IGROV1 ovarian, -17.3% (active); with OVCAR-3 ovarian, -22% (active); with HS 578T breast, 34.6%; with NCI/ADR-RES ovarian, -19.5% (active).

`CN1C(=O)CNC(=O)[C@H](NC(=O)c2nc3ccccc3cc2O)CSSC[C@H]1C(=O)NCCc1nc2ccccc2cc1O`: the growth is 73.9% with EKVX NSCLC; 69.2% with SN12C renal; 56.5% in the experiment on UO-31 renal; 67.9% in the experiment with TK-10 renal; 78.6% with ACHN renal; 105% in the experiment with CAKI-1 renal. The growth with CCRF-CEM leukemia was 23.5%; with MOLT-4 leukemia, 0.111% (active); with SR leukemia, -41.8% (active); in the experiment on OVCAR-8 ovarian, 92.2%; with OVCAR-5 ovarian, 129%; with OVCAR-4 ovarian it was 90.7%. Besides, the growth is 117% in the experiment on SK-OV-3 ovarian, 19.5% in the experiment on OVCAR-3 ovarian, 92.3% with HS 578T breast and 105% with NCI/ADR-RES ovarian.

For `Cc1nc2ccccc2n1CC1C(=O)NC(=O)NC1=O`, the growth in the experiment on EKVX NSCLC is 106%; with SN12C renal, 104%; in the experiment on TK-10 renal, 107%; in the experiment on ACHN renal it was 109%; in the experiment with CAKI-1 renal, 104%; in the experiment with A498 renal, -34.3% (active). For the same molecule, the growth with CCRF-CEM leukemia is 103%; in the experiment with MOLT-4 leukemia, 98.1%; with RPMI-8226 leukemia, 115%; with OVCAR-8 ovarian, 105%; in the experiment with OVCAR-5 ovarian, 103%; in the experiment with OVCAR-4 ovarian, 107%. For the same molecule, the growth was 107% with SK-OV-3 ovarian; 106% with IGROV1 ovarian; 119% in the experiment with OVCAR-3 ovarian; 110% in the experiment with HS 578T breast; 99.3% in the experiment on NCI/ADR-RES ovarian.

In the case of `COC1=C(C)C(=O)c2c(c(CCCl)c3n2CCC3O)C1=O` (stereo not drawn), the growth with EKVX NSCLC was 13.6%; in the experiment with SN12C renal, 6.15% (active); in the experiment on UO-31 renal, -60.4% (active); in the experiment with TK-10 renal, -35.2% (active); in the experiment on ACHN renal it was -3.06% (active); in the experiment with CAKI-1 renal, 10.9%. In addition, the growth was -79.9% (active) with A498 renal; 66.3% in the experiment on CCRF-CEM leukemia; 74.6% in the experiment with MOLT-4 leukemia; 7.38% (active) in the experiment with SR leukemia; 12.1% in the experiment with OVCAR-8 ovarian; 10.4% with OVCAR-5 ovarian. Further, the growth was 79.1% in the experiment with OVCAR-4 ovarian; -9.52% (active) in the experiment on SK-OV-3 ovarian; 0.645% (active) in the experiment with OVCAR-3 ovarian; -6.16% (active) in the experiment with HS 578T breast; 6.59% (active) in the experiment on NCI/ADR-RES ovarian.

As to `O=c1c2cc(F)ccc2sc2c(NCCO)nc3ccccc3c12`, the growth is 83.3% with EKVX NSCLC; 98.4% with SN12C renal; 77.8% in the experiment with UO-31 renal; 114% in the experiment on TK-10 renal; 103% with ACHN renal; 90.8% with CAKI-1 renal. Also, the growth was 80.6% in the experiment on A498 renal; 105% with CCRF-CEM leukemia; 104% in the experiment with MOLT-4 leukemia; 88.9% in the experiment on SR leukemia; 97.1% with OVCAR-8 ovarian; 108% with OVCAR-5 ovarian. Moreover, the growth was 111% with OVCAR-4 ovarian; 109% with SK-OV-3 ovarian; 121% with OVCAR-3 ovarian; 110% in the experiment on HS 578T breast; 103% in the experiment with NCI/ADR-RES ovarian.
